# Source: the supplement of paper PMC6555819
# What was measured:
# Experiment in all cases: PBM binding z-score (relative to random genomic background probes); higher = stronger binding; sequences stand for … in GC…GCGATTGACAGCGTAGAATGAAGG
# [1] = tested on: RARb homodimer (NR concentration 270 nM)
# Procedure, shortened: (§1)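 The probes on custom Agilent 4×180K protein-binding microarrays were double-stranded, with 34-nt variable regions bearing direct-repeat seeds, single-nucleotide variants, half-site ablations and random human genomic background sequences. Incubation lasted 1 h with ligand-free nuclear receptor dimers in PBS pH 7.4, 2% milk, 0.02% Triton X-100, 1 mM DTT, 0.2 mg/mL BSA and 0.4 mg/ml salmon testes DNA. Antibodies against each partner (one per run) detected bound dimers, and fluorescence scans were regression-normalized. Binding z-scores take the random background probes as reference.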
# [2] = tested on: RARg:RXRa (NR concentration 270 nM, RXRa partner concentration 90 nM)
# Procedure, shortened: as §1
# [3] = tested on: RARg homodimer (NR concentration 270 nM)
# Procedure, shortened: as §1
# [4] = tested on: RXRa DBDmut IVT, anti-RXR (DBD mutation: RXRa K156A/R161A, NR concentration 90 nM)
# Procedure, shortened: as §1
# [5] = tested on: RXRa homodimer (NR concentration 180 nM)
# Procedure, shortened: as §1
# [6] = tested on: THRa:RXRa (NR concentration 90 nM, RXRa partner concentration 90 nM)
# Procedure, shortened: as §1
# [7] = tested on: THRa homodimer (NR concentration 90 nM)
# Procedure, shortened: as §1
# [8] = tested on: VDR homodimer (NR concentration 270 nM)
# Procedure, shortened: as §1
Sequence,PBM binding z-score [1],PBM binding z-score [2],PBM binding z-score [3],PBM binding z-score [4],PBM binding z-score [5],PBM binding z-score [6],PBM binding z-score [7],PBM binding z-score [8]
CCTACTGGGCCACAAAGGTCATTGATGCCGATAA,4.64,5.33,4.68,1.13,6.32,3.38,0.818,3.31
GGGACGAGGGCATTCGAGTTGATAGCATGGCGAT,1.01,1.19,1.58,2.93,0.775,3.52,-0.0645,3.06
CCAGACAGGTGAAAGATAACTCAGTCTGGTACGC,0.244,0.614,0.6,0.193,0.775,0.125,-0.296,0.339
GCTGCTAGGTCAGGTTGGTCAGCTCACGGGTACG,2.66,2.78,3.52,0.658,1.28,1.84,0.901,0.536
TGTCAAAGTTCAAAGCTAACGTAAGTATCCACAC,3.48,5.47,5.72,4.37,4.59,1.76,-0.21,3.56
TCTTCTAGATCAACAGGAGGTTAAGAAAGATCGA,0.617,0.984,0.501,0.855,1.01,0.77,-0.076,-0.175
CAAACTAGGTCAAGCGGTCAAAGTCCGCTTCCCG,4.55,5.64,6.19,1.57,4.04,3.23,0.992,1.5
TCTGCTAGGTCAGTTGTTCAGCTAACGAGCTGCC,2.19,2.19,3.35,0.434,0.641,1.25,0.158,-0.531
CCTACTGGGCCATCAGCTCATTGATATCAACGTT,-0.431,-0.217,0.0511,-0.384,-0.717,-0.526,-0.399,-0.517
CCGACTGGGGCAAAGGTTACCTTACTCAGTACGA,2.02,3.15,1.62,0.0718,3.54,2.12,0.802,-0.495
TCTGCTAGGTCCACGATGGTCAGCTAATCTGCTA,-0.207,-0.213,-0.0544,0.651,-0.333,-0.32,-0.873,-0.326
TCGAGTAGGTTAGTCGGGGCAGTCAGCCAACATA,0.699,-0.199,0.0307,0.125,-0.226,0.854,-0.302,-0.321
ACTATTAGTTGACTCAGGGCAACCGATACGACGC,0.937,0.721,0.905,0.661,0.488,1.5,0.878,0.644
TCATATAGGTAATACAGGTGAAATTCGGCATCTA,0.536,0.764,0.496,1.51,1.34,1.04,0.421,0.0975
ACTAGCAGGCCAAGTTTGCGTCACTCAAACAAAG,0.00722,-0.201,-0.0389,0.079,-0.299,-0.253,-0.635,0.0311
